Records with an inconclusive call do not appear. The source made the active and inactive calls. Unless noted, the call rests on the fitted dose curve; in most records, active means well fitted curve in the direction sought with a large enough effect in the repeat runs; inconclusive means weak or mixed curves; inactive means no such curve, though single readings can be large; an effect the other way counts as inactive or inconclusive.
What was measured:
[1] = qHTS assay to identify small molecule antagonists of the vitamin D receptor (VDR) signaling pathway - cell viability counter screen (AID 743225); further: on the % scale 0 is the no-effect control and ±100 the full control effect; nearly all actives have a fitted effect of over 50% in size
In short: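 HEK293T VDR-bla; cpd + 1a,25-(OH)2D3 3 nM final, 16 h 37C/5% CO2; B/G FRET substrate 2 h RT; then CellTiter-Glo 30 min RT, luminescence.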

[2] = qHTS assay to identify small molecule agonists of the NFkB signaling pathway (AID 1159509; active means well fitted curve in the direction sought with a large enough effect in the signal ratio in the repeat runs, not every such curve was filed as active; the % refers to the signal ratio; further: series mostly up to about 61 µM; on the % scale 0 is the no-effect control and ±100 the full control effect)
In short: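 Agonist activity was read as beta-lactamase-driven FRET change (460 and 530 nm emission, 405 nm excitation) following 1.5 hr substrate loading at room temperature. Beforehand, ME-180 NFkB-bla reporter cells were treated with compounds for 5 hr at 37 C.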

[3] = qHTS assay to identify small molecule agonists of the NFkB signaling pathway - cell viability counter screen (AID 1159515; calls by dose curve; further: series mostly up to about 61 µM; on the % scale 0 is the no-effect control and ±100 the full control effect; nearly all actives have a fitted effect of over 55% in size)
In short: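 Parallel cytotoxicity counter screen in ME-180 cells carrying an NFkB-response-element beta-lactamase reporter, 2,000 cells/well. Compound exposure lasted 5 hr at 37 C, 5% CO2. Cell viability was quantified by CellTiter-Glo luminescence.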

[4] = qHTS assay to identify small molecule agonists of the endoplasmic reticulum stress response signaling pathway (AID 1159516; active means well fitted activation curve with a large enough effect in the signal ratio in the repeat runs, not every such curve was filed as active; the % refers to the signal ratio; further: on the % scale 0 is the no-effect control and ±100 the full control effect)
In short: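 Using a HeLa line with an ESRE-driven beta-lactamase gene, agonist activity was measured by FRET substrate fluorescence (460 and 530 nm emission) after cells were treated with compounds for 5 hr at 37 C and 5% CO2.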

[5] = qHTS assay to identify small molecule agonists of the endoplasmic reticulum stress response signaling pathway - cell viability counter screen (AID 1159517; calls by dose curve;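 further: HeLa cells carrying an ER stress response element beta-lactamase reporter; series mostly up to about 61 µM; on the % scale 0 is the no-effect control and ±100 the full control effect; nearly all actives have a fitted effect of over 50% in size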)
In short: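 In parallel with the ESRE reporter read, cytotoxicity was scored by CellTiter-Glo luminescence (30 min, room temperature) on HeLa ESRE-bla cells dosed for 5 hr.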

[6] = qHTS assay to identify small molecule antagonists of the retinoid-related orphan receptor gamma (ROR-gamma) signaling pathway - cell viability counter screen (AID 1159520); further: on the % scale 0 is the no-effect control and ±100 the full control effect; nearly all actives have a fitted effect of over 50% in size
In short: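 Tet-on ROR gamma CHO cells were given compounds for 2 hr, then doxycycline hyclate at 1 uM final, and incubated 16 hr at 37 C. Viability was measured as ATP content by CellTiter-Glo luminescence.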

[7] = target: Nuclear receptor ROR-gamma (Homo sapiens) (UniProt P51449); assay: qHTS assay to identify small molecule antagonists of the retinoid-related orphan receptor gamma (ROR-gamma) signaling pathway (AID 1159521;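 further: CHO cells with doxycycline inducible ROR-gamma driving an RORE luciferase reporter; top concentration of the series differs between compounds; on the % scale 0 is the no-effect control and ±100 the full control effect; nearly all actives have a fitted effect of over 50% in size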)
In short: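 Cells were plated, rested 4 h at 37 C, exposed to compounds for 2 h, then given 1 uM final doxycycline hyclate to induce RORγ expression. After 16 h, ONE-Glo luminescence from the ROR response element reporter was measured.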

[8] = qHTS assay to identify small molecule agonists of the AP-1 signaling pathway (AID 1159526; calls by dose curve; further: on the % scale 0 is the no-effect control and ±100 the full control effect)
[9] = target: Retinoic acid receptor RXR-alpha (Homo sapiens) (UniProt P19793); assay: qHTS assay to identify small molecule agonists of the RXR signaling pathway (AID 1159527; calls by dose curve; further: on the % scale 0 is the no-effect control and ±100 the full control effect; nearly all actives have a fitted effect of over 35% in size)
In short: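 Cells plated at 2,000/well, rested 5 hr at 37 C, pin-dosed with DMSO compound solutions, incubated 16 hr, then loaded with B/G FRET substrate for 2 hr at RT before dual-emission fluorescence reading.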

[10] = qHTS assay to identify small molecule agonists of the RXR signaling pathway - cell viability counter screen (AID 1159529)
In short: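 Steps: seed RXR-alpha-UAS-bla HEK 293T cells in assay medium containing 2% charcoal-stripped FBS; incubate 5 hr; add compounds in DMSO; incubate 16 hr at 37 C; after the bla read, add CellTiter-Glo and read luminescence at 30 min.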

[11] = qHTS assay to identify small molecule antagonists of the retinoid acid receptor (RAR) signaling pathway - cell viability counter screen (AID 1159551); further: on the % scale 0 is the no-effect control and ±100 the full control effect; nearly all actives have a fitted effect of over 35% in size
In short: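 ATP-based viability, C3RL4 cells, 6 h at 37 C with 1 uM final retinol co-added after compound; luminescence read 30 min post CellTiter-Glo, RT.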

[12] = qHTS assay to identify small molecule antagonists of the retinoic acid receptor (RAR) signaling pathway (AID 1159552)
In short: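 Retinol at 1 uM final stimulated RARE-luciferase expression in C3RL4 cells exposed to test compounds for 6 hr at 37 C. Reduced luminescence, read 30 min after detection reagent, indicated pathway antagonism.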

[13] = qHTS assay to identify small molecule agonists of the retinoic acid receptor (RAR) signaling pathway (AID 1159553); further: on the % scale 0 is the no-effect control and ±100 the full control effect
In short: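 Quantitative high-throughput format: the Tox21 10K library was tested on C3RL4 RARE-luciferase cells for 6 hr at 37 C and 5% CO2, with luminescence measured after a 30 min room-temperature reagent step.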

[14] = qHTS assay to identify small molecule agonists of the AP-1 signaling pathway - cell viability counter screen (AID 1159525; calls by dose curve; further: nearly all actives have a fitted effect of over 55% in size)
In short: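 Same-well cytotoxicity counter screen of the Tox21 10K library in ME-180 cells. The readout is ATP-dependent luminescence after 5 h compound treatment. Data are normalised to DMSO and tetra n-octyl ammonium bromide controls.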

[15] = qHTS assay to identify small molecule antagonists of the estrogen related receptor (ERR) signaling pathway - cell viability counter screen (AID 1224818)
In short: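 Quantitative high-throughput viability counter screen in ERR cells. Compounds (DMSO) incubated 17.5 h at 37 C; read-out was CellTiter-Fluor fluorescence.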

[16] = qHTS assay to identify small molecule antagonists of the estrogen related receptor (ERR) signaling pathway (AID 1224819)
In short: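 ERR reporter cell line (NTP) plated at 2,000 cells/well, settled 6 h at 37C/5% CO2, then exposed to LOPAC compounds for 18 h at 37C. One-Glo luciferase luminescence read after 30 min at room temperature.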

[17] = qHTS assay to identify small molecule agonists of the estrogen related receptor (ERR) signaling pathway (AID 1224820); further: on the % scale 0 is the no-effect control and ±100 the full control effect
In short: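 After 6 h plating (2,000 cells/well) and 18 h compound treatment at 37 C, ERR cells were lysed with One-Glo and luminescence read after 30 min at room temperature.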

[18] = tested on: estrogen-related receptor alpha (ERRalpha) with PGC-1alpha coactivator, human; assay: qHTS assay to identify small molecule antagonists of the estrogen related receptor signaling pathway with the pleiotropic PPARgamma coactivator (PGC) (AID 1224821; calls by dose curve)
In short: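 Luminescence from One-Glo luciferase reagent (30 min, room temperature) measured after 18 h compound treatment at 37 °C. Cells carry the PGC/ERR reporter and were seeded 6 h prior to dosing.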

[19] = qHTS assay to identify small molecule antagonists of the estrogen related receptor signaling pathway with the pleiotropic PPARgamma coactivator (PGC) cell viability counter screen (AID 1224822)
In short: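 Cytotoxicity in the PGC/ERR cell line is assessed with CellTiter-Fluor, read as fluorescence intensity 30 min after reagent addition, following 17.5 h compound treatment at 37 C.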

[20] = qHTS assay to identify small molecule agonists of the estrogen related receptor signaling pathway with the pleiotropic PPARgamma coactivator (PGC) (AID 1224823); further: on the % scale 0 is the no-effect control and ±100 the full control effect
In short: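 Luminescence from One-Glo reagent (30 min, room temperature) was read after 18 h compound treatment at 37 C of PGC/ERR cells plated 6 h beforehand; compounds delivered in DMSO by pin tool.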

Retinoic acid receptor RXR-alpha (Homo sapiens), sequence (P19793 whole entry, looked up): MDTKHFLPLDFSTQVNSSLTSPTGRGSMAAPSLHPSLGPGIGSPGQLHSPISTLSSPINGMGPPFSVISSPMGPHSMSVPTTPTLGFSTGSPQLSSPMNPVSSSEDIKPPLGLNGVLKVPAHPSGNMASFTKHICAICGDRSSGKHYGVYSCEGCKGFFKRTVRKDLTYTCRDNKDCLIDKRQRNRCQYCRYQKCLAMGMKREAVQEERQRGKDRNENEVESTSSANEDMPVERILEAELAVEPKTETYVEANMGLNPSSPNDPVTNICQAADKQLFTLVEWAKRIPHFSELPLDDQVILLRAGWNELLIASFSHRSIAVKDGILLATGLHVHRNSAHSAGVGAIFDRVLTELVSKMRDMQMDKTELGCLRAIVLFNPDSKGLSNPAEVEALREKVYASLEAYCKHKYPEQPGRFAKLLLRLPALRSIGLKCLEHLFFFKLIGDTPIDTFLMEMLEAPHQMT

C=CCc1cc(OC)c(O)c(C(=O)NCCO)c1
inactive: Potency [1] | outcome [2] | outcome [3] | outcome [4] | outcome [5] | Potency [6] | Potency [7] | Potency [8] | Potency [9] | Potency [10] | outcome [11] | Potency [12] | Potency [13]

CC(C)C(=O)OC/C=C/c1ccccc1
inactive: Potency [1] | outcome [2] | outcome [3] | outcome [4] | outcome [5] | Potency [6] | Potency [7] | Potency [8] | Potency [9] | Potency [10] | outcome [11]

CCOc1ccc(NC(N)=O)cc1
inactive: Potency [1] | outcome [2] | outcome [3] | outcome [4] | outcome [5] | Potency [6] | outcome [14] | Potency [8] | Potency [9] | Potency [10] | outcome [11] | Potency [12] | Potency [13]

COc1cc(Cl)ccc1Cl
inactive: Potency [1] | outcome [2] | outcome [3] | outcome [4] | outcome [5] | Potency [6] | outcome [14] | Potency [8] | Potency [9] | Potency [10] | outcome [11] | Potency [12] | Potency [13]

CC(C)CC(=O)OCc1ccccc1
inactive: Potency [1] | outcome [2] | outcome [3] | outcome [4] | outcome [5] | Potency [6] | Potency [7] | Potency [8] | Potency [9] | Potency [10] | outcome [11] | Potency [12] | Potency [13]

COc1ccccc1N1CCN(CCCNc2cc(=O)n(C)c(=O)n2C)CC1
inactive: Potency [1] | outcome [2] | outcome [3] | outcome [4] | outcome [5] | Potency [6] | outcome [14] | Potency [8] | Potency [9] | Potency [10] | outcome [11] | Potency [12] | Potency [13] | outcome [15] | outcome [16] | outcome [17] | outcome [18] | outcome [19] | outcome [20]

CC(C)(CO)[C@@H](O)C(=O)NCCC(=O)O
inactive: Potency [1] | outcome [2] | outcome [3] | outcome [4] | outcome [5] | Potency [6] | outcome [14] | Potency [8] | Potency [9] | Potency [10] | outcome [11] | Potency [12] | Potency [13]

Cc1nnc(SCC2=C(C(=O)O)N3C(=O)[C@@H](NC(=O)Cn4cnnn4)[C@H]3SC2)s1
inactive: outcome [2] | outcome [3] | outcome [4] | outcome [5] | Potency [6] | outcome [14] | Potency [8] | Potency [9] | Potency [10] | outcome [11] | Potency [12] | Potency [13] | outcome [15] | outcome [19]

NC1=NCC2c3ccccc3Cc3ccccc3N12 (stereo not drawn)
inactive: Potency [1] | outcome [2] | outcome [3] | outcome [4] | outcome [5] | Potency [6] | Potency [7] | Potency [8] | Potency [10] | outcome [11] | outcome [15] | outcome [19]

O=C(O)c1ccccc1Nc1cc(Cl)ccc1C(=O)O
inactive: outcome [2] | outcome [3] | outcome [4] | outcome [5] | activity, negative = cytotoxicity [6] -2.84% [at 19 µM] | activity change, negative = inhibition [7] -10.7% [at 19 µM] | activity change, negative = cytotoxicity [11] -3.95% [at 19 µM]

CC1=C(O)C(=O)OC1C (stereo not drawn)
inactive: outcome [2] | outcome [3] | outcome [4] | outcome [5] | Potency [6] | outcome [14] | Potency [8] | Potency [9] | Potency [10] | outcome [11] | Potency [12] | Potency [13]

CCCNC(C)C(=O)Nc1c(C)csc1C(=O)OC (stereo not drawn)
inactive: Potency [1] | outcome [2] | outcome [3] | outcome [4] | outcome [5] | Potency [6] | outcome [14] | Potency [8] | Potency [9] | Potency [10] | outcome [11] | Potency [12] | Potency [13]

CC1(C)S[C@@H]2[C@H](NC(=O)C(C(=O)O)c3ccccc3)C(=O)N2[C@H]1C(=O)O (stereo partly drawn)
inactive: Potency [1] | outcome [2] | outcome [3] | outcome [4] | outcome [5] | Potency [6] | outcome [14] | Potency [8] | Potency [9] | Potency [10] | outcome [11] | Potency [13]

OCCN(CCO)c1ccccc1
inactive: Potency [1] | outcome [2] | outcome [3] | outcome [4] | outcome [5] | Potency [6] | outcome [14] | Potency [8] | Potency [9] | Potency [10] | outcome [11] | Potency [13]

OCCN1CCN(CCO)CC1
inactive: Potency [1] | outcome [2] | outcome [3] | outcome [4] | outcome [5] | Potency [6] | outcome [14] | Potency [8] | Potency [9] | Potency [10] | outcome [11] | Potency [12] | Potency [13]

Cc1cc(NS(=O)(=O)c2ccc(N)cc2)nc(C)n1
inactive: Potency [1] | outcome [2] | outcome [3] | outcome [4] | outcome [5] | Potency [6] | outcome [14] | Potency [8] | Potency [9] | Potency [10] | outcome [11] | Potency [12] | Potency [13]

Oc1ccccc1C=NCc1ccccc1
inactive: Potency [1] | outcome [2] | outcome [3] | outcome [4] | outcome [5] | Potency [6] | outcome [14] | Potency [8] | Potency [9] | Potency [10] | outcome [11] | Potency [13]

CC(=O)O[C@H]1CC[C@@]2(C)C(=CC[C@@H]3[C@@H]2CC[C@]2(C)C(C(C)=O)=CC[C@@H]32)C1
inactive: Potency [1] | outcome [2] | outcome [3] | outcome [4] | outcome [5] | Potency [6] | outcome [14] | Potency [8] | Potency [9] | Potency [10] | outcome [11] | Potency [12] | Potency [13]

Cc1ncc(CO)c(CN)c1O
inactive: Potency [1] | outcome [2] | outcome [3] | outcome [4] | outcome [5] | Potency [6] | outcome [14] | Potency [8] | Potency [9] | Potency [10] | outcome [11] | Potency [12] | Potency [13]

NNS(=O)(=O)c1ccc(Oc2ccc(S(=O)(=O)NN)cc2)cc1
inactive: Potency [1] | outcome [2] | outcome [3] | outcome [4] | outcome [5] | Potency [6] | outcome [14] | Potency [8] | Potency [9] | Potency [10] | outcome [11] | Potency [13]

Source: PubChem BioAssay (Tox21)
